The values below come from PubChem BioAssay (Tox21).

A number with no mark means an inactive call. Inconclusive results are not listed. Active and inactive are the calls of the source. Unless noted, the call rests on the fitted dose curve; in most records, active means well fitted curve in the direction sought with a large enough effect in the repeat runs; inconclusive means weak or mixed curves; inactive means no such curve, though single readings can be large; an effect the other way counts as inactive or inconclusive.

Assay [1] deals with Progesterone receptor (Homo sapiens) (UniProt P06401). The experiment in a line: qHTS assay to identify small molecule agonists of the progesterone receptor (PR) signaling pathway (AID 1346784; calls by dose curve; further: nearly all actives have a fitted effect of over 30% in size). In a few lines:
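Cells (PR-UAS-bla HEK 293T, GripTite) were plated in assay medium containing 2% charcoal-stripped FBS and incubated 6 hr. Test compounds in DMSO were added for 16 hr at 37C. FRET substrate was then loaded for 2 hr at room temperature before fluorescence reading.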
(In general: Quantitative high-throughput screening tests each substance at several concentrations.)

Assay [2] shares this target. Nature of the assay: qHTS assay to identify small molecule antagonists of the progesterone receptor (PR) signaling pathway (AID 1346795; active means well fitted inhibition curve with a large enough effect in the signal ratio in the repeat runs, not every such curve was filed as active; the % refers to the signal ratio). Put shortly:
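Antagonist mode: compounds tested against 1 nM (final) promegestone stimulation in HEK293T cells expressing PR-UAS-bla reporter, 16 hr at 37C, 5% CO2; beta-lactamase activity detected via B/G FRET substrate after 2 hr at room temperature.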

Assay [3] can be described thus: qHTS assay to identify small molecule antagonists of the progesterone receptor (PR) signaling pathway - cell viability counter screen (AID 1346798). Further: series mostly up to about 92 µM; nearly all actives have a fitted effect of over 50% in size. Put shortly:
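Counter screen for cytotoxicity: viability of PR-UAS-bla HEK293T cells was measured with CellTiter-Glo luminescence following 16 hr compound exposure in the presence of R5020.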

Assay [4] can be described thus: qHTS assay to identify small molecule agonists of the progesterone receptor (PR) signaling pathway - cell viability counter screen (AID 1346799; calls by dose curve; further: nearly all actives have a fitted effect of over 45% in size). In a few lines: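 Cells (PR-UAS-bla HEK293T) are plated at 3,000/well in 2% charcoal-stripped FBS medium, rested 6 hr, dosed and incubated 16 hr at 37C. CellTiter-Glo is then added and luminescence measured after 30 min at room temperature.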

Assay [5] in a line: qHTS assay to identify small molecule antagonists of the TGF-beta/Smad signaling pathway - cell viability counter screen (AID 1346824). Further: nearly all actives have a fitted effect of over 50% in size. In a few lines:
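Cytotoxicity counter-screen run in the same wells as the beta-lactamase Smad reporter read: CellTiter-Glo luminescence after 30 min at room temperature. HEK 293T SBE-bla cells had 5 hr compound exposure at 37 C with TGF-beta1 (0.25 ng/mL stock).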

Assay [6] can be described thus: qHTS assay to identify small molecule agonists of the TGF-beta/Smad signaling pathway - cell viability counter screen (AID 1346829). Further: top concentration of the series differs between compounds; nearly all actives have a fitted effect of over 45% in size. In a few lines: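 SBE-bla HEK 293T cells plated overnight, compound exposure 5 hr at 37 C. Viability read in the same wells by CellTiter-Glo luminescence after 30 min at room temperature, following the beta-lactamase read.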
The target of assay [7] is Thyrotropin-releasing hormone receptor (Homo sapiens) (UniProt P34981). Nature of the assay: qHTS assay to identify small molecule antagonists of the thyrotropin-releasing hormone receptor (TRHR) signaling pathway (AID 1346877; active means well fitted inhibition curve with a large enough effect in the repeat runs, not every such curve was filed as active; further: series mostly up to about 51 µM). Put shortly: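 Intracellular calcium fluorescence, read kinetically every second over 3 min, reports TRH-evoked signalling in HEK293 cells carrying TRHR. Test compounds were added 5 min ahead of a 1 nM TRH challenge.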
Sequence of Thyrotropin-releasing hormone receptor (Homo sapiens) (P34981 whole entry, looked up): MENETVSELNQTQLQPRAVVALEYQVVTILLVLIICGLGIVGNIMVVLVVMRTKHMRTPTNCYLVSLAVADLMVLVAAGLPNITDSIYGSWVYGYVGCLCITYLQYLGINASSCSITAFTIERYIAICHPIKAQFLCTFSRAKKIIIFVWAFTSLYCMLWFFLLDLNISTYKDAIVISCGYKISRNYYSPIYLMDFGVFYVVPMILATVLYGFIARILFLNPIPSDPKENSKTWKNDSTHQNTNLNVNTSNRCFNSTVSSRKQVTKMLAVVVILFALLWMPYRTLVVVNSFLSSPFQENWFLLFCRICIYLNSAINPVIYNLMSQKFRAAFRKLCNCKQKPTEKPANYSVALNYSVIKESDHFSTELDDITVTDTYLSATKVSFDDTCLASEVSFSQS

Assay [8] shares this target. Nature of the assay: qHTS assay to identify small molecule agonists of the thyrotropin-releasing hormone receptor (TRHR) signaling pathway (AID 1346891; calls by dose curve;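 further: HEK293 cells expressing TRHR with calcium dye readout; series mostly up to about 58 µM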). Put shortly:
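Cells: TRHR-Hek293, seeded and incubated 18 h. Dye loading: 2 h at 37 °C. Compound added from DMSO stock by pin tool. Read-out: kinetic calcium fluorescence over 3 min.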

Assay [9] can be described thus: Human pregnane X receptor (PXR) small molecule agonists, qHTS cell viability counter screen (AID 1346977). Further: nearly all actives have a fitted effect of over 50% in size. Put shortly: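 Cytotoxicity counter screen run in the same wells as the PXR luciferase assay, using PXR-Luc HepG2 cells in charcoal-stripped serum medium. Viability: CellTiter-Fluor fluorescence after 24hr compound treatment.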
Assay [10] can be described thus: Caspase-3/7 induction in HepG2 cells by small molecules, qHTS assay (AID 1346978). Further: nearly all actives have a fitted effect of over 15% in size. Put shortly:
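Caspase-3/7 induction was measured by Caspase-Glo 3/7 luminescence (30 min, room temperature) after a 17 hr compound exposure of wild-type HepG2 cells seeded at 2,000 per well and pre-incubated 5 hr.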

A short description of assay [11]: Caspase-3/7 induction in CHO-K1 cells by small molecules, qHTS cell viability counter screen (AID 1346979). Further: nearly all actives have a fitted effect of over 35% in size. In a few lines:
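Cytotoxicity counter screen run in parallel with the caspase-3/7 assay: CHO-K1 cells, 16hr compound treatment at 37C, then CellTiter-Fluor for 1hr before fluorescence reading.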

Assay [12] in a line: Caspase-3/7 induction in CHO-K1 cells by small molecules, qHTS assay (AID 1346980). Further: nearly all actives have a fitted effect of over 15% in size. Put shortly:
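Luminescent Caspase-Glo 3/7 read (30min, room temperature) quantified apoptosis induction. Cells were wild-type CHO-K1, treated with compound for 17hr at 37 C and 5% CO2.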

Assay [13] in a line: Caspase-3/7 induction in HepG2 cells by small molecules, qHTS cell viability counter screen (AID 1346981). Further: series mostly up to about 92 µM; nearly all actives have a fitted effect of over 30% in size. In a few lines: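 HepG2, WT, 2,000 cells/well; 5 hr pre-incubation 37 C/5% CO2; compound pin-transferred from DMSO; 16 hr exposure; CellTiter-Fluor, 1 hr; fluorescence read.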
The target in assay [14] is Nuclear receptor subfamily 1 group I member 2 (Rattus norvegicus) (UniProt Q9R1A7). The experiment in a line: Rat pregnane X receptor (rPXR) activation by small molecules, qHTS assay (AID 1346983). Further: nearly all actives have a fitted effect of over 20% in size. The following applies: rPXR luciferase reporter cells, One-Glo luminescence, 24 h; stronger effect = higher value. Put shortly:
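Luminescent readout (One-Glo luciferase, 30 min room temperature) followed 24 hr compound treatment at 37 C of rPXR cells plated 2,000 per well and preincubated 5hr; qHTS format with compounds delivered in DMSO.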

Assay [15] has as its target Nuclear receptor subfamily 1 group I member 2 (Homo sapiens) (UniProt O75469). Nature of the assay: CYP3A4 induction through human pregnane X receptor (PXR) by small molecules, qHTS assay (AID 1346984). Further: nearly all actives have a fitted effect of over 40% in size. In a few lines:
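Luminescence readout: luciferase signal after One-Glo (30 min, room temperature), following 3 h at 37C with 3uM final Luciferin-IPA P450 substrate. Cells were DPX-2 (HepG2, PXR/CYP3A4-luc co-transfected) dosed for 24 h.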

Assay [16] shares this target. Nature of the assay: Human pregnane X receptor (PXR) activation by small molecules, qHTS assay (AID 1346985). Further: nearly all actives have a fitted effect of over 40% in size. In a few lines:
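DPX-2 cells (HepG2 co-transfected with a PXR response element and a CYP3A4-promoter luciferase construct) were seeded at 2,000 per well, rested 5 hr at 37C, then exposed to DMSO-dissolved compounds for 24 hr. Activation was read as luciferase luminescence.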

The target in assay [17] is Cytochrome P450 2C19 (Homo sapiens) (UniProt P33261). The experiment in a line: Cytochrome P450 Family 2 Subfamily C Member 19 (CYP2C19) small molecule antagonists: luciferase reporter qHTS assay (AID 1671197). Further: nearly all actives have a fitted effect of over 65% in size. Further: potency means the concentration at half of the fitted maximal effect. On activity change, negative = inhibition: series mostly up to about 120 µM. Put shortly:
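P450-Glo CYP2C19 system: enzyme-substrate mix with compound 10 min at room temperature, then NADPH regeneration solution, 1 h at 37C. Proluciferin-to-luciferin conversion detected by luminescence after 20 min with detection reagent; ketoconazole as positive control.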

Assay [18] addresses Cytochrome P450 2D6 (Homo sapiens) (UniProt P10635). The experiment in a line: Cytochrome P450 Family 2 Subfamily D Member 6 (CYP2D6) small molecule antagonists: luciferase reporter qHTS assay (AID 1671196). Further: series mostly up to about 120 µM; nearly all actives have a fitted effect of over 50% in size. In a few lines:
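Read-out is luminescence from luciferin formed by CYP2D6 turnover of a proluciferin substrate, recorded as relative luminescence units. Reactions ran 1 h at room temperature after NADPH regeneration solution was added.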

The nature of assay [19]: qHTS assay to identify small molecule agonists of the TGF-beta/Smad signaling pathway (AID 1346859; active means well fitted activation curve with a large enough effect in the signal ratio in the repeat runs, not every such curve was filed as active; the % refers to the signal ratio; further: series mostly up to about 77 µM). In a few lines:
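Reporter line: HEK 293T with stably integrated SBE-controlled beta-lactamase. Compound exposure lasts 5 hr at 37 C and 5% CO2; substrate loading follows for 2 hr at room temperature, with emission read at 460 and 530 nm.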

Assay [20] has as its target Nuclear receptor subfamily 1 group I member 2 (Homo sapiens) (UniProt O75469). The experiment in a line: Human pregnane X receptor (PXR) small molecule agonists, qHTS assay (AID 1346982). Further: nearly all actives have a fitted effect of over 35% in size. Further: potency means the concentration at half of the fitted maximal effect. In a few lines: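 Luciferase signal from ONE-Glo (30 min, room temperature) measured activation of hPXR-driven CYP3A4 reporter expression in PXR-Luc HepG2 cells treated with compounds for 24 hr at 37 C.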
On the % scale 0 is the no-effect control and ±100 the full control effect.

Sequence of Cytochrome P450 2D6 (Homo sapiens) (P10635 whole entry, looked up): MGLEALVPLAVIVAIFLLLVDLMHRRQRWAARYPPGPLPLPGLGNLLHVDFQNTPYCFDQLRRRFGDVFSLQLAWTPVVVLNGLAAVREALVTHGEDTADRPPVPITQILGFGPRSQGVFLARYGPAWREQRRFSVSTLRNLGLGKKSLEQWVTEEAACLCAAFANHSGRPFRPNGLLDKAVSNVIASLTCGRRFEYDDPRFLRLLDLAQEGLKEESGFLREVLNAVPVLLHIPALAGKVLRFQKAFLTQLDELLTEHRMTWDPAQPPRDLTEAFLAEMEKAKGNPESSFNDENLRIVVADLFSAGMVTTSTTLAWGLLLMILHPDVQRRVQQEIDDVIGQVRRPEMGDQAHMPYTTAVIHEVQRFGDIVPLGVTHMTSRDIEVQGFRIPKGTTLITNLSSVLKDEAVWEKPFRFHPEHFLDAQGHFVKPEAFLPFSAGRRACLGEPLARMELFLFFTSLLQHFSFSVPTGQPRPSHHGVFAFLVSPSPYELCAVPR
Sequence of Nuclear receptor subfamily 1 group I member 2 (Homo sapiens) (O75469 whole entry, looked up): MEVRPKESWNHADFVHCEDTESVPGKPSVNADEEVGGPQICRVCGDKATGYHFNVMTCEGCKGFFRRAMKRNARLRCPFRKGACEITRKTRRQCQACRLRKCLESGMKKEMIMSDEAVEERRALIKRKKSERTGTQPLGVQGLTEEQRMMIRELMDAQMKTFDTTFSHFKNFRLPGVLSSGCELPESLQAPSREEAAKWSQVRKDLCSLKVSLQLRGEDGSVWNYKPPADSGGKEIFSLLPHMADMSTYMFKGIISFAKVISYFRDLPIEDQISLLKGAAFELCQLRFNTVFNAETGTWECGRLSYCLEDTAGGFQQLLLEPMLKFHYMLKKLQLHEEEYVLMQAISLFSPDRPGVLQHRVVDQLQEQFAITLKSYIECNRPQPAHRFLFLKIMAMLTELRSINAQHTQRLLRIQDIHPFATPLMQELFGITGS
Sequence of Nuclear receptor subfamily 1 group I member 2 (Rattus norvegicus) (Q9R1A7 whole entry, looked up): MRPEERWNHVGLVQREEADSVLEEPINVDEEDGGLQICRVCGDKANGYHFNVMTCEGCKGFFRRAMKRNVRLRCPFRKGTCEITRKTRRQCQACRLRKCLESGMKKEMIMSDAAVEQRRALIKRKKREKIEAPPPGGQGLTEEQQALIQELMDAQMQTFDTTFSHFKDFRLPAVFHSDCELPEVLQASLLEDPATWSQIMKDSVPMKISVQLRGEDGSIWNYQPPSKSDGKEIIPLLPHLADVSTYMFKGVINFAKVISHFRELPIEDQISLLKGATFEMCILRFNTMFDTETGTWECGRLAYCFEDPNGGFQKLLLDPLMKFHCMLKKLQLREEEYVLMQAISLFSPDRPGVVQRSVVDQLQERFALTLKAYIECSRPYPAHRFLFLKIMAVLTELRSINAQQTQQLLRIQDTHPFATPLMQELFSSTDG
Sequence of Progesterone receptor (Homo sapiens) (P06401 whole entry, looked up): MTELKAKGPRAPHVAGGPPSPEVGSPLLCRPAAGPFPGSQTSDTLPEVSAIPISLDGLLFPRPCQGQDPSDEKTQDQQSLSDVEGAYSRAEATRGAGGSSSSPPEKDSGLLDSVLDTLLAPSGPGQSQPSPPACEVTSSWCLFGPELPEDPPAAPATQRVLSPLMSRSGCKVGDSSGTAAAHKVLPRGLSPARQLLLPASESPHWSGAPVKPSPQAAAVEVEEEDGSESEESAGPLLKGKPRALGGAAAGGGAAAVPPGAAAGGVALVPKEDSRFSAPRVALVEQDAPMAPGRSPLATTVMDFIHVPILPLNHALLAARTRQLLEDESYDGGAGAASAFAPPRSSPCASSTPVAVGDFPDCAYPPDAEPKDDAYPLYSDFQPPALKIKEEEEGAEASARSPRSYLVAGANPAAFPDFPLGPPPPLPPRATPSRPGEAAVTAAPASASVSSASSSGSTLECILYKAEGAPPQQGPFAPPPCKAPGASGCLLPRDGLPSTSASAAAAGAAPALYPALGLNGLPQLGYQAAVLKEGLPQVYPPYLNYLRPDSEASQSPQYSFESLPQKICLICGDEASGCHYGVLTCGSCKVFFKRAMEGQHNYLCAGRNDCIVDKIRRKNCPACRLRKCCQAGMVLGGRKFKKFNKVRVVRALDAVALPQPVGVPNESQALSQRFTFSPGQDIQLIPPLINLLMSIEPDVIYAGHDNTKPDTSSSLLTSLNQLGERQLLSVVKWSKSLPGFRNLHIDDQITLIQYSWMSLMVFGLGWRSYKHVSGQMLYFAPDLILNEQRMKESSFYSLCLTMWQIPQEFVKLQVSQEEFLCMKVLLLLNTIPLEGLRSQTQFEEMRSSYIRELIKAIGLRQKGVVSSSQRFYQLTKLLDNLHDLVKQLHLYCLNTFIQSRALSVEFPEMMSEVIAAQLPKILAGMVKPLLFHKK
Sequence of Cytochrome P450 2C19 (Homo sapiens) (P33261 whole entry, looked up): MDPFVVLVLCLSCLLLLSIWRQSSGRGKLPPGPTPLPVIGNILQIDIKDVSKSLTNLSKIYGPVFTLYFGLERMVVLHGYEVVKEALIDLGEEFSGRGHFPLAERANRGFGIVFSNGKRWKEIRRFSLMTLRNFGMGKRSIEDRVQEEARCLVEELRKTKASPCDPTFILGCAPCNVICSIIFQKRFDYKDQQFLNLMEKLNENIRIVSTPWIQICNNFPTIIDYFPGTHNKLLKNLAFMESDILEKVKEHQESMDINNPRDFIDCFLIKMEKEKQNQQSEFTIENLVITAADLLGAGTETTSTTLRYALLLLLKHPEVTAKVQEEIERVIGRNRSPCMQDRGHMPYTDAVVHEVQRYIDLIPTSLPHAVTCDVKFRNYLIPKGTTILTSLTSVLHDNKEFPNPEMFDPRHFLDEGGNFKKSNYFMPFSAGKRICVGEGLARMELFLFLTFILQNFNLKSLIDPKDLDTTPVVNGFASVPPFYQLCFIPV

On to `Cc1ccsc1/C=C/C1=NCCCN1C`, for which the Potency entry in assay [1], in assay [2], in assay [3], in assay [4], in assay [9] and in [10] was “inactive” in each case. The Potency result in assay [11], in assay [13], in assay [15], in assay [16] and in [17] was “inactive” throughout. Also, the molecule was called inactive in [5], in assay [6], in assay [7], in assay [8] and in assay [12]. Besides, the max activation in assay [14] is -1.84%.

In the case of `C[C@@H](O)[C@H]1C(=O)N2C(C(=O)O)=C(SCCN=CN)C[C@H]12`, the Potency result in [1], in assay [2], in assay [3], in assay [4], in assay [9] and in assay [10] was “inactive” throughout. Besides, the Potency entry in assay [11], in [13], in [15], in assay [16] and in [18] was “inactive” in each case. Further, the molecule was classed as inactive in assay [5], in assay [6], in assay [7], in [8] and in assay [12]. For the same molecule, the max activation in [14] is -4.86%.

Regarding `CC(=O)/C=C/C1C(C)=CCC(C)C1(C)C` (centres undefined), the Potency result in [1], in [2], in assay [3], in [4], in assay [9] and in [10] was “inactive” throughout. Besides, the Potency result in assay [11], in [13] and in assay [18] was “inactive” in each case. Moreover, the molecule was classed as inactive in assay [5], in assay [6], in assay [19] and in [12]. Moreover, the Potency is 19.3 µM (active) in assay [20] and 10 µM (active) in [17].

As for `CC1=CCC(C(C)C)=CC1`, the Potency result in assay [1], in assay [2], in assay [3], in assay [4], in [9] and in assay [10] was “inactive” each time. Besides, the Potency result in assay [11], in assay [13], in assay [20], in assay [18] and in [17] was “inactive” throughout. Further, the call in assay [5], in [6], in assay [19] and in [12] was inactive.

As for `CCOc1cc(NC(C)=O)ccc1C(=O)OC`, the Potency entry in [1], in assay [2], in [3], in assay [4], in assay [9] and in [10] was “inactive” in each case. For the same molecule, the Potency entry in assay [11], in assay [13], in assay [20], in assay [15], in assay [16] and in assay [18] was “inactive” throughout. The Potency entry in assay [17] was “inactive”. The result in assay [5], in assay [6], in [7], in [8] and in assay [12] was inactive. Further, in assay [14], the max activation was -4.18%.

For the molecule `Oc1cn2c(n1)Nc1ccc(Cl)c(Cl)c1C2`, the activation in assay [1] is -0.586% [at 19 µM]; in assay [19], -0.288% [at 15.8 µM]. Moreover, the activity change, negative = inhibition in assay [2] was 2.35% [at 18.9 µM]; in assay [17], 3% [at 23.6 µM]. In addition, the activity change, negative = cytotoxicity was 6.36% [at 18.9 µM] in assay [3]; 10.9% [at 19 µM] in assay [4]; -0.153% [at 15.8 µM] in assay [6]; -3.42% [at 19 µM] in assay [9]; -2.03% [at 19 µM] in [11]; 6.29% [at 19 µM] in [13]. In addition, the viability change, negative = cytotoxic in assay [5] was 8.57% [at 15.8 µM]. Also, the caspase activation in [10] is 0.135% [at 19 µM]. Besides, the caspase-3/7 activation in assay [12] is -0.902% [at 19 µM]. Besides, in assay [14], the max activation is 0.479%. Also, the Potency entry in [15] and in assay [16] was “inactive” in each case.
